The supplement of paper PMC11732987, “Enantioselective OTUD7B fragment discovery through chemoproteomics screening and high-throughput optimisation” (Communications Chemistry, 2025)

Columns and labels:
Experiment in all cases: log2 ratio of Biotin-Ahx-Ub-VS probe labelling (fragment/DMSO); higher = less target engagement (more negative = stronger competition), active = hit call of the paper (q ≤ 0.05, log2 ratio ≤ -1)
Details in all cases: compound concentration: 200 uM; treatment time: 3 h
USP42 = target: T1, USP42 (UniProt Q9H9J4)
T1 sequence (whole entry): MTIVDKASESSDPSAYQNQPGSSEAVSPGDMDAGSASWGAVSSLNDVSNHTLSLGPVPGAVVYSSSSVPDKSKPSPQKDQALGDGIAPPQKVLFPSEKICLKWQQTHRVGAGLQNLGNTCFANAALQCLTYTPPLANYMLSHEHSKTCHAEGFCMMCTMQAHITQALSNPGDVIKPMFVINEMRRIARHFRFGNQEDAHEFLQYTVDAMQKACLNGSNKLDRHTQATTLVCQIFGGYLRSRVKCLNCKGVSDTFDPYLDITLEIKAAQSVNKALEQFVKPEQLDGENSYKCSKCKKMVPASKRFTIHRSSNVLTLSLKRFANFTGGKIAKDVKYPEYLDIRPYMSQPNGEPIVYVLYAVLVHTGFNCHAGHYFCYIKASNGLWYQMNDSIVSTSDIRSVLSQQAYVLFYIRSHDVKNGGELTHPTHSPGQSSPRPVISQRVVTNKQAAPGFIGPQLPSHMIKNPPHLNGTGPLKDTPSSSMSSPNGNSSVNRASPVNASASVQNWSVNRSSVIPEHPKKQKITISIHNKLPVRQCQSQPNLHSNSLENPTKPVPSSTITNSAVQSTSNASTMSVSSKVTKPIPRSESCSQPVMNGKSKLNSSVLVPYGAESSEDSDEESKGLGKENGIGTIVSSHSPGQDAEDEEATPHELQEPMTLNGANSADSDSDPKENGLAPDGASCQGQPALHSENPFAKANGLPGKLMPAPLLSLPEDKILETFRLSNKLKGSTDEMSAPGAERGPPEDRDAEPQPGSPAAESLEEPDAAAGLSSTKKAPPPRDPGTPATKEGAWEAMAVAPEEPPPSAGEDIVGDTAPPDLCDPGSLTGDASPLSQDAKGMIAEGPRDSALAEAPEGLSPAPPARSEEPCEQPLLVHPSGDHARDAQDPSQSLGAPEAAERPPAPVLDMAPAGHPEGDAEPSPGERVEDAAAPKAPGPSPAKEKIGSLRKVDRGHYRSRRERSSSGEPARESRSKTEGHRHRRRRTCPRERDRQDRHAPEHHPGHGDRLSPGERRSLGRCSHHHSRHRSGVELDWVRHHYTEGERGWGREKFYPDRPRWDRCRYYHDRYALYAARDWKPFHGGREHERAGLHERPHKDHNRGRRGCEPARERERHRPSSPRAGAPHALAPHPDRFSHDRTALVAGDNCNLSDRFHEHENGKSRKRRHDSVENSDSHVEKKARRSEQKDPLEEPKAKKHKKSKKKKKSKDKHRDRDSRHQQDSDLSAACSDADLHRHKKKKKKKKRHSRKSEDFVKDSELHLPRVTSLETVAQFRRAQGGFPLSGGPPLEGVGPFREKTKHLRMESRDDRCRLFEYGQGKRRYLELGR
Outline: (§1)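 In triplicate, 495 µg of HEK293T lysate per sample was incubated with fragment at 200 µM or vehicle for 3 h. Biotin-Ahx-Ub-VS was then added to 0.5 µM final for 1 h, and labelled DUBs were captured with NeutrAvidin, digested with LysC and trypsin, and measured by diaPASEF LC-MS/MS. Data are average log2 fragment/vehicle ratios by unpaired t-test from global-median-normalised Spectronaut label-free quantities, restricted to proteins with ≥2 unique peptides.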

USP46 = USP46 (UniProt P62068)
Sequence of USP46 (P62068 whole entry): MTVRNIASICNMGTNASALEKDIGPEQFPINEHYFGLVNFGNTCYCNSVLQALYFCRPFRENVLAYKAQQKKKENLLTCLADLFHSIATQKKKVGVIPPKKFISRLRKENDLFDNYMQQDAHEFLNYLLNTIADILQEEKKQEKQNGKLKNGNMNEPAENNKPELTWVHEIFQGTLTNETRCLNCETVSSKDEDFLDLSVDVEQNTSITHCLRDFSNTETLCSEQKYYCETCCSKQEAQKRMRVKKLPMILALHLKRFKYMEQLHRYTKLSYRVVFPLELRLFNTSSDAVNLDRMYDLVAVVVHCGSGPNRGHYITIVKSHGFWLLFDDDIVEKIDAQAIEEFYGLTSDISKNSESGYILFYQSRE
Outline: as §1

USP47 = target: T2, USP47 (UniProt Q96K76)
T2 sequence (whole entry): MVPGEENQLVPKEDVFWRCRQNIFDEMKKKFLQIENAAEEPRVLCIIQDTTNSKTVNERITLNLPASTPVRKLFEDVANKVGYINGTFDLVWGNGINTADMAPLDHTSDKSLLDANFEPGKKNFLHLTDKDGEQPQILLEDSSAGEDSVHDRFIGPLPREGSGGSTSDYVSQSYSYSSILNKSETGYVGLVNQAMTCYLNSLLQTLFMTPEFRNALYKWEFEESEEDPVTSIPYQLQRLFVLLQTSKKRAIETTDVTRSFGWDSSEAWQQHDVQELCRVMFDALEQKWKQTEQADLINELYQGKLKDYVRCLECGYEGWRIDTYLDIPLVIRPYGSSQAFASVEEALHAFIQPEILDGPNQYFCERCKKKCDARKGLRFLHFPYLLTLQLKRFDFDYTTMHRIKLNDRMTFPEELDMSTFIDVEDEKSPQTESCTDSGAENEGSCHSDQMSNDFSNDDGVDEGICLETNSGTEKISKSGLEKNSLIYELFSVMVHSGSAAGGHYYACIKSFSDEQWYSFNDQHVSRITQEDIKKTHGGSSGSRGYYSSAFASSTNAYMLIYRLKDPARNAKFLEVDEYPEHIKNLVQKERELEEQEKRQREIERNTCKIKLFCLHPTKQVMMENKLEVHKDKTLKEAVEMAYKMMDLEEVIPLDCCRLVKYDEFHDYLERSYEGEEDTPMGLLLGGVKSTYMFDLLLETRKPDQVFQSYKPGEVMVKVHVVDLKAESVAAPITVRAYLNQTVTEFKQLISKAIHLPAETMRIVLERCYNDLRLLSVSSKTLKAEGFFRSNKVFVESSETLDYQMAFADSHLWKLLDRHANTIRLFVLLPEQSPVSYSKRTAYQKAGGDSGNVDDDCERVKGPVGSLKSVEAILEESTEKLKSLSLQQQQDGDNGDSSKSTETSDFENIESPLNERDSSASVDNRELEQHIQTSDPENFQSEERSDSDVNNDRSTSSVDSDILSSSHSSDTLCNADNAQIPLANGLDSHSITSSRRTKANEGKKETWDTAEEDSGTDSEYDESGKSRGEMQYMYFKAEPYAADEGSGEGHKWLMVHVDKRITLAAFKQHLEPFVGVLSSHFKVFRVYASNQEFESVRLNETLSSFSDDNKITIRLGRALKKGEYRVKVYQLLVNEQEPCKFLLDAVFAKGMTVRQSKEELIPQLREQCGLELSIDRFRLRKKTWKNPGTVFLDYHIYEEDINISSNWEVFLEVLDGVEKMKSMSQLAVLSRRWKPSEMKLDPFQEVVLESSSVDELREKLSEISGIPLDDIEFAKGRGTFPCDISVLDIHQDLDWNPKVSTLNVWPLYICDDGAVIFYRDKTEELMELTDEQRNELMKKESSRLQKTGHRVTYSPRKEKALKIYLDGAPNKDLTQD
Outline: as §1

USP48 = target: T3, USP48 (UniProt Q86UV5)
T3 sequence (whole entry): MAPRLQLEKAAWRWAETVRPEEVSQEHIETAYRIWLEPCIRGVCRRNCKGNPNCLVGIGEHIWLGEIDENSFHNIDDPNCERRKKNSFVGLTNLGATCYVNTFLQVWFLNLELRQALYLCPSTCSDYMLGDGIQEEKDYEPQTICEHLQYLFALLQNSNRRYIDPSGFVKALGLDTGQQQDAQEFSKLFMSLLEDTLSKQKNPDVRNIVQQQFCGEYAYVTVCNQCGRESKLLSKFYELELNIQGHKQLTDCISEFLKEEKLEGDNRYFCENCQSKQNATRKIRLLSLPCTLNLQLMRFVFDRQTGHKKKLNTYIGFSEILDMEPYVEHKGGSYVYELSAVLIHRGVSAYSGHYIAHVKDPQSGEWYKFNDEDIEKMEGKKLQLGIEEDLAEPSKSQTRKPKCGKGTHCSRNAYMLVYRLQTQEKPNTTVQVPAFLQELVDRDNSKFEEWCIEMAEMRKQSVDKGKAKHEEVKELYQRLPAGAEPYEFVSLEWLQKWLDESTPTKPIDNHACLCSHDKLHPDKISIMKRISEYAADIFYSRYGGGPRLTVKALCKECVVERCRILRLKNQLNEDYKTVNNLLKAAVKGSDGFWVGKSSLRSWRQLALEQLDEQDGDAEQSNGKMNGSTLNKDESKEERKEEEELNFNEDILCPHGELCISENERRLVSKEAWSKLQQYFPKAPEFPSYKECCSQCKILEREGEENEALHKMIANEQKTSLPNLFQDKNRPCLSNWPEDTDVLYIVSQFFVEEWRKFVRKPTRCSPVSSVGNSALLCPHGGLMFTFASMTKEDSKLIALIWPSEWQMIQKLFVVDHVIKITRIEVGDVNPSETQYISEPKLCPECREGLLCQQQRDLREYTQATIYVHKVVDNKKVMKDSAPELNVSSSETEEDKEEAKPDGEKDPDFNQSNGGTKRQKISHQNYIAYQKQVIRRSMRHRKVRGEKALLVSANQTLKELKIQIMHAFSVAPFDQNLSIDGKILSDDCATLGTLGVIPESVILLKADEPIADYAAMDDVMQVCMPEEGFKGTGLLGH
Outline: as §1

USP5 = target: T4, USP5 (UniProt P45974)
T4 sequence (whole entry): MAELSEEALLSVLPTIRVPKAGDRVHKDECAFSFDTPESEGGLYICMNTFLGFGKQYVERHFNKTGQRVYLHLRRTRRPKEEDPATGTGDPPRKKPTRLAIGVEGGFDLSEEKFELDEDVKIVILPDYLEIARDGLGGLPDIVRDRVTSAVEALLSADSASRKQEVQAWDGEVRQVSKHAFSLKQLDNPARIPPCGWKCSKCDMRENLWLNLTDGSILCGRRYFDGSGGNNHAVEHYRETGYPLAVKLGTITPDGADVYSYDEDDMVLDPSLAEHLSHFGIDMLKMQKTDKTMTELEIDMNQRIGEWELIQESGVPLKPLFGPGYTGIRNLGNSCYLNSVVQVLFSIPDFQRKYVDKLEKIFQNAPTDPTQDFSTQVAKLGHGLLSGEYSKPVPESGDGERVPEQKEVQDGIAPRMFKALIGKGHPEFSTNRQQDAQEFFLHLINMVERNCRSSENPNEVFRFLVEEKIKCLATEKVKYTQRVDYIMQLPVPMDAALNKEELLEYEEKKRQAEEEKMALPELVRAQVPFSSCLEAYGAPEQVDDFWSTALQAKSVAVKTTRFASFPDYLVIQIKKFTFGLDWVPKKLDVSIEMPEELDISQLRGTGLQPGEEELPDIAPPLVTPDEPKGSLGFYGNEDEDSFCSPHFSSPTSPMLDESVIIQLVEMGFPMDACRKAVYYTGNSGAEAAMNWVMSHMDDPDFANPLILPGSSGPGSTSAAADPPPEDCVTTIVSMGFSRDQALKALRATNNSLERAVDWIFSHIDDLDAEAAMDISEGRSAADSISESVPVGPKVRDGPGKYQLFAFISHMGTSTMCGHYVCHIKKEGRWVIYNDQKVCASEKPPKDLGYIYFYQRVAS
Outline: as §1

USP54 = USP54 (UniProt Q70EL1)
Sequence of USP54 (Q70EL1 whole entry): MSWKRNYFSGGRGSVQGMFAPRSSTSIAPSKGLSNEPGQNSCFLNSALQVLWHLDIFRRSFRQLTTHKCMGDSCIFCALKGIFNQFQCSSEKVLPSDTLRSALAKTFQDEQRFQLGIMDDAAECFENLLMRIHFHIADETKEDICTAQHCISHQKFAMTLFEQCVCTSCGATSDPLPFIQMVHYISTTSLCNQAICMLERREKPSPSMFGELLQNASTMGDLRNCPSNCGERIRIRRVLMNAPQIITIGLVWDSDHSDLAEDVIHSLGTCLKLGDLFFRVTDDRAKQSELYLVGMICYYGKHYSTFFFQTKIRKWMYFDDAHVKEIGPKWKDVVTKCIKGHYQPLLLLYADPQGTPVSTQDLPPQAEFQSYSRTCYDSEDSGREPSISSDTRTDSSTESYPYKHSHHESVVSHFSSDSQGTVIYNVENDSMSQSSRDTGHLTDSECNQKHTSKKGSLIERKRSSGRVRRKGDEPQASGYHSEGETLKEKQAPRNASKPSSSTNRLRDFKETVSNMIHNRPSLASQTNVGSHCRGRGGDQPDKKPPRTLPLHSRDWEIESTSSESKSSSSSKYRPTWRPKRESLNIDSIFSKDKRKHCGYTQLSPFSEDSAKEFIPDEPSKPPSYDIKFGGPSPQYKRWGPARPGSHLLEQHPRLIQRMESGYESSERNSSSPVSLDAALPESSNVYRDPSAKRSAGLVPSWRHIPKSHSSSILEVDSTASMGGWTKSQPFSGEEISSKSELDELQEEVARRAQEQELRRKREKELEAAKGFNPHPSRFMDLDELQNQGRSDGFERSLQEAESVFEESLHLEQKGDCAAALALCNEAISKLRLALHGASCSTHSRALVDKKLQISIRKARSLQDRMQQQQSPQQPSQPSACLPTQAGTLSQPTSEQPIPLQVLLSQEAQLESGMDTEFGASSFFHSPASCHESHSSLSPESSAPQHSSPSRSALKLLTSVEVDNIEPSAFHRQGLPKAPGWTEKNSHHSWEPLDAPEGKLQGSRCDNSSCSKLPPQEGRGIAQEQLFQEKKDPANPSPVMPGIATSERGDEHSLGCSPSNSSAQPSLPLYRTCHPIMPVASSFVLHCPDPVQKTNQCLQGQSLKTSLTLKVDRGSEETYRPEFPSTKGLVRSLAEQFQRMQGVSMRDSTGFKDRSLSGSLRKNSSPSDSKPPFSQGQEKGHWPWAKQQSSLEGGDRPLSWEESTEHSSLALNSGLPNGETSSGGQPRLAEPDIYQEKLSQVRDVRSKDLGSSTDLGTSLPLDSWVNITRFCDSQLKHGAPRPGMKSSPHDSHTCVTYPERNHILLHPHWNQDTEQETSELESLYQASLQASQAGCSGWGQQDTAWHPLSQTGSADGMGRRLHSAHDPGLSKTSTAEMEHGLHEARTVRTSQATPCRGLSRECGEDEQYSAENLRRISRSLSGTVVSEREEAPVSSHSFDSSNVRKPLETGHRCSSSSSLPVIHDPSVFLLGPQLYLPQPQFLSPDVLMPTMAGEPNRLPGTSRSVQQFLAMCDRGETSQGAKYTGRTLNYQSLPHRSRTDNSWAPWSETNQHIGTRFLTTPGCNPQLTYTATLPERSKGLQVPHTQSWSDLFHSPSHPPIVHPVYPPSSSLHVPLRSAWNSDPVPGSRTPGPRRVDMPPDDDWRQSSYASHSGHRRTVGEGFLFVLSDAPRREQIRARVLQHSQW
Outline: as §1

USP7 = USP7 (UniProt Q93009)
Outline: as §1

USP8 = target: T5, USP8 (UniProt P40818)
T5 sequence (whole entry): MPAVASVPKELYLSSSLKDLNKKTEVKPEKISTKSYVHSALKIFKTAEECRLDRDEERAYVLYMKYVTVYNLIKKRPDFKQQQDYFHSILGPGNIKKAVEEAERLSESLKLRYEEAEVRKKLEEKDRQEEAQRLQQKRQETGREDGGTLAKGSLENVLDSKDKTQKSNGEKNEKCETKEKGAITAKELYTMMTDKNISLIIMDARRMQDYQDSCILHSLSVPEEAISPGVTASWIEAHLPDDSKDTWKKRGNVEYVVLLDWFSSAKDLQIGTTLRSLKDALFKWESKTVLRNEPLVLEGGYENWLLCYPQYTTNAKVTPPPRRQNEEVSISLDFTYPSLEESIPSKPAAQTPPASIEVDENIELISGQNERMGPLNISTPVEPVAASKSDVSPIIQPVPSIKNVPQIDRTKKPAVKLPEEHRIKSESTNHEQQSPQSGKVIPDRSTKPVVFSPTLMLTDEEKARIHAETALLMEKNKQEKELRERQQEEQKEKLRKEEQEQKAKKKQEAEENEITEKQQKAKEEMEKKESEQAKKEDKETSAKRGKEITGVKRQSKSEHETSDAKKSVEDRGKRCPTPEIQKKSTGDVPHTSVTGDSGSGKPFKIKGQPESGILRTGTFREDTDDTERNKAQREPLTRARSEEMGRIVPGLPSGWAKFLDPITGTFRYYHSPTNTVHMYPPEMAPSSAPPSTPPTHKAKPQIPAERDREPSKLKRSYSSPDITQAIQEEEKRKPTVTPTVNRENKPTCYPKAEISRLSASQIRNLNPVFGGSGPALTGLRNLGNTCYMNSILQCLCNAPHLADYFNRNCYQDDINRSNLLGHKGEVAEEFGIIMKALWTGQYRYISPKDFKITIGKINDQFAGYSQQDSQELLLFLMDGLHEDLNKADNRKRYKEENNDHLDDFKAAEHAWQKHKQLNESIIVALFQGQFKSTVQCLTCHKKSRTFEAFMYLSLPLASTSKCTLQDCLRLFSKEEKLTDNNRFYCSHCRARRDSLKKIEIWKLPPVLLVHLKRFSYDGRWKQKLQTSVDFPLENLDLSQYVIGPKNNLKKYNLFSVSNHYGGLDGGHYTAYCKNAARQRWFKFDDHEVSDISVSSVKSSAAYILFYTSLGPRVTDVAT
Outline: as §1

USP9X = USP9X (UniProt Q93008)
Sequence of USP9X (Q93008 whole entry): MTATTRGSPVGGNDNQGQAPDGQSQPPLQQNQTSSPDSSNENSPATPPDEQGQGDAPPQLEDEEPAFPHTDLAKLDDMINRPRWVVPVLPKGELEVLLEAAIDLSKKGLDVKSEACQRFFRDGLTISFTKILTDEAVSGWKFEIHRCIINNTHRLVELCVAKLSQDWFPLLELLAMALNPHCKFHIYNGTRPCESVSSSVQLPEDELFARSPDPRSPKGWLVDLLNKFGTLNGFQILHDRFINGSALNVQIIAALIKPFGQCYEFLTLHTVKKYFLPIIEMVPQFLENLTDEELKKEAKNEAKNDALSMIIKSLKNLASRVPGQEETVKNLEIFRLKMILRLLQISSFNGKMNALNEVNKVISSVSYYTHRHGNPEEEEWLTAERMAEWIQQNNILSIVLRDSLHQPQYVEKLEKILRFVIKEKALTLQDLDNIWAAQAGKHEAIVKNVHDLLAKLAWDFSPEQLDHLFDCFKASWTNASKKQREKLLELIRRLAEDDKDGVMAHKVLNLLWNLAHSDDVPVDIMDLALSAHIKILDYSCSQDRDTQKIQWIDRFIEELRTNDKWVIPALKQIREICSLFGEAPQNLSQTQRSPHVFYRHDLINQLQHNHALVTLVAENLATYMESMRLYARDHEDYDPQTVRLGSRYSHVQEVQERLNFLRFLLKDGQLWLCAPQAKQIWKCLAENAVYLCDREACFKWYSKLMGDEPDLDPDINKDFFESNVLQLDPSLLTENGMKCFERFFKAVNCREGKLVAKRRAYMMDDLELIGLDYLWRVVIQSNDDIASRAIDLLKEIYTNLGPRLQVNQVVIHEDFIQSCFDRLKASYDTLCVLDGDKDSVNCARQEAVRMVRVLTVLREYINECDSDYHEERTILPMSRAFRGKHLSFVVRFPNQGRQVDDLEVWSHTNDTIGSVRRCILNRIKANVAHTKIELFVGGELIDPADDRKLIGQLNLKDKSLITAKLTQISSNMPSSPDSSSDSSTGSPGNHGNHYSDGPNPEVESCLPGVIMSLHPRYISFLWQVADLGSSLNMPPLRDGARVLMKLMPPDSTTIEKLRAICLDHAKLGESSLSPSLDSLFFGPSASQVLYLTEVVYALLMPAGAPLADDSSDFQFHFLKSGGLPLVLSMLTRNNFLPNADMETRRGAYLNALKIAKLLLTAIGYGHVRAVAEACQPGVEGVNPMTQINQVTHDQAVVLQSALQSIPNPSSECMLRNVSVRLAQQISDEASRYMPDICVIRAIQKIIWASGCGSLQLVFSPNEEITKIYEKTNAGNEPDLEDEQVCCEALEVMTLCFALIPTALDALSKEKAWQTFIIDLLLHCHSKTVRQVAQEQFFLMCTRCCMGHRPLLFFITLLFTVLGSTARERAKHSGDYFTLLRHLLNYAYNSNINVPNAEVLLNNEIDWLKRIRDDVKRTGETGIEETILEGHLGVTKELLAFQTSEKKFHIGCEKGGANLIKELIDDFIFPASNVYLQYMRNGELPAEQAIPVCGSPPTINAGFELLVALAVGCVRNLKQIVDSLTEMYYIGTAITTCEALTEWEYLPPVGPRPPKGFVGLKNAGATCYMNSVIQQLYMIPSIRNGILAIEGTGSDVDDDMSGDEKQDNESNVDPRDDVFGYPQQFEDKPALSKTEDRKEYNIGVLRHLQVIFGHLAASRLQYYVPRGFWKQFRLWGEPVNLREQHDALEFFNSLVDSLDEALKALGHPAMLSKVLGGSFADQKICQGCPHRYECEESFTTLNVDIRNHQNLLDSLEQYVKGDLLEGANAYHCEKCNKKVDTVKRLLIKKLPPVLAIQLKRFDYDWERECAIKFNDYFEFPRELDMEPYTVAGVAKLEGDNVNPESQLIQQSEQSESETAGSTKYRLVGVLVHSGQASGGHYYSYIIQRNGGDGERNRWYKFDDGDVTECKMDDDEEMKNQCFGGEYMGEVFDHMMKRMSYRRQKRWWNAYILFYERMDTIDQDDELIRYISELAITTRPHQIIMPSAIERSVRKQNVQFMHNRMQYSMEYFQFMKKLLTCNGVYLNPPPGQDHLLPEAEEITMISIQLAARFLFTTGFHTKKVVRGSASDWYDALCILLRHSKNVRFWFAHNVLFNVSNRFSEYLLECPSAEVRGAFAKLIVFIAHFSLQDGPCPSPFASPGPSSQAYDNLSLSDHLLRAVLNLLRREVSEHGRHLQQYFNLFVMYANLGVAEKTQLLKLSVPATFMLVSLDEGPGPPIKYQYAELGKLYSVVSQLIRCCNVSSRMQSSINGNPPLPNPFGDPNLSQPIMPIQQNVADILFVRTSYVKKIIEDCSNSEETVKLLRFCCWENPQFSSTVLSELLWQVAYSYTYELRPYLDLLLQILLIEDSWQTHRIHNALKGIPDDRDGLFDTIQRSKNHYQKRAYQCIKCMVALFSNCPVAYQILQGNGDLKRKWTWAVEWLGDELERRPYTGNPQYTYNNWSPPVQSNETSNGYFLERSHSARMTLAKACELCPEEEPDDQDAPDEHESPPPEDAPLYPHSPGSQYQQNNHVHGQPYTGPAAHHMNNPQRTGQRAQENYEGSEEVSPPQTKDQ
Outline: as §1

UniProt O00487 = target: UniProt O00487
Sequence of UniProt O00487 (O00487 whole entry): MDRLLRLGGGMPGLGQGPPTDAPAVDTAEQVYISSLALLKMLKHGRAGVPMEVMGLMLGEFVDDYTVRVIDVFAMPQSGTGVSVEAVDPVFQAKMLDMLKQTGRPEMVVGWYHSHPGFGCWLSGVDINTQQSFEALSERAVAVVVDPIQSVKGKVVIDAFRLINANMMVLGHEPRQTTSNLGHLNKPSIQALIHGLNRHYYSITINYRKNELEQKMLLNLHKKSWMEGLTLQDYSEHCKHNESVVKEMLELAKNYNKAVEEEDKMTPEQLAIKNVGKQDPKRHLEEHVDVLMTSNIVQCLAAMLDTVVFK
Outline: as §1

Measured: log2 ratio of Biotin-Ahx-Ub-VS probe labelling

O=C(CCl)N1CCN(C(=O)Nc2ccccc2)CC1
inactive: USP42 0.532 | USP46 -0.0442 | USP47 -0.216 | USP48 -0.158 | USP5 0.398 | USP54 0.404 | USP7 -0.132 | USP8 0.0931 | USP9X 0.0323 | UniProt O00487 -0.0538
